# Compounds with a hit are over-represented: about 1.5% of the library has one in this group of screens.
# TPT1 inhibitor: inhibitors of Candida albicans tRNA 2'-phosphotransferase TPT1. recombinant caTPT1, FP RNA substrate dephosphorylation. inhibition, % at 5 µM. 300,000 tested, 0.81% active;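 active = inhibition above the mean of all tested compounds plus 3 SD, set per screening campaign, cut at about 24% in these data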;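 also: plate controls were DMSO alone for no effect and ferristatin control at 100 nM for full effect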
# Cardiac RTF inh: cardiac RTF calcium desensitization. P19429+P45379. IANBD-labeled cardiac RTF, Ca2+ fluorescence. inhibition, % at 7.15 µM. 340,000 tested, 0.12% active;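 active = inhibition above the mean inhibition of all tested compounds plus 3 SD, cut at about 17% in these data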;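 also: assay run at fixed EC70 calcium of 1.6 mM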
# IDE cell inh: inhibitors of human insulin-degrading enzyme in cells; inhibition, % at 5.59 µM; AID 434962; P14735; 320,000 tested, 0.41% active; HEK cells, FAbetaB cleavage, fluorescence polarization;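 active = percent inhibition above the average of all tested compounds plus 3 SD, set per screening campaign, cut at about 16% in these data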;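 also: IDE supplied by intact live HEK cells; FP after avidin binding of uncleaved biotin substrate so inhibition keeps polarization high; 0% = DMSO wells and 100% = 60 µM reference IDE inhibitor Ii1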
# cardiac RTF act: cardiac RTF calcium sensitization; activation, % at 7.2 µM; 340,000 tested, 0.24% active; IANBD-labeled TnC RTF fluorescence at EC20 calcium; 0% EC20 calcium, 100% full calcium;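 active = activation above the mean over all tested compounds plus 3 SD, cut at about 30% in these data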;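 also: rise in fluorescence read as greater calcium sensitivity of cardiac thin filaments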
# CRFBP-R2 agonist: agonists of human CRF-binding protein/CRF-R2 receptor complex | activation, % at 13.2 µM | 350,000 tested, 0.46% active | HEK293 CRF-R2/CRF-BP, calcium dye fluorescence (FLIPR); percent of saturating CRF peptide response;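 active = activation of at least 50%, plus an integration ratio under a set limit after plate pattern correction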;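 also: plate controls were neutral control wells without compound for no effect and CRF at EC100 for full effect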
# IDE act: boosts human insulin-degrading enzyme activity in HEK cells; P14735; 340,000 tested, 0.073% active; activation, % at 5.96 µM; AID 493087; FAbeta-B cleavage, fluorescence polarization; 0% vehicle, 100% cell-free pure enzyme wells;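 active = activation above the mean of all tested compounds plus 3 SD, set per screening campaign, cut at about 17% in these data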
# An asterisk follows results filed as active; / = not tested or not shown.
SMILES,TPT1 inhibitor,Cardiac RTF inh,IDE cell inh,cardiac RTF act,CRFBP-R2 agonist,IDE act
CC(=O)Oc1oc(-c2ccccc2)nc1C=Nc1ccccc1,0,0,0,-3,57*,2
CC(C)CN(C(=O)COC(=O)c1ccccn1)c1c(N)n(Cc2ccccc2)c(=O)[nH]c1=O,0,3,0,9,-1,5
Cc1cccc(NC(c2ccc(C)s2)c2ccc3ccc(C)nc3c2O)n1 (stereo not given),-2,-15,22*,0,2,-13
O=c1[nH]c2ccccc2nc1/C=C/c1ccc(O)cc1,/,-12,/,0,104*,-10
COc1cc(/C=C/C(=O)OCC(=O)NCCC2=CCCCC2)cc(OC)c1OC,/,-1,6,3,-1,0
CCN(CC)c1ccc2cc(NC(=O)CCC(=O)O)c(=O)oc2c1,-28,-65,2,70*,88*,-2
O=C(Nc1ccc(Oc2ccccc2)cc1)C1CCCN(c2ncccn2)C1 (stereo not given),-4,-2,2,9,58*,-9
COc1ccc(OC)c(NC(=O)c2cccc3c2C(=O)N(C2CCCCC2)C3)c1,-4,3,-1,-7,0,7
O=C(CNC(=O)c1ccc(S(=O)(=O)N2CCCC2)cc1)N/N=C/c1c(Cl)cccc1Cl,-3,7,18*,-2,-1,-5
CCOCc1c(C(=O)Nc2ccccc2N2CCN(C)CC2)oc2ccccc12,/,-4,/,-3,-2,1
CC(O)CN(CC(C)O)c1ccc2c(c1)Cc1cc([N+](=O)[O-])ccc1-2 (stereo not given),/,-23,/,9,197*,-10
CCCCCCCCNC(=O)/C(C#N)=C/c1ccccc1[N+](=O)[O-],-3,-8,7,11,62*,-12
Cc1ccc(S(=O)(=O)c2ccccc2)cc1S,0,/,26*,/,/,/
COc1ccc(C(=O)CSc2nnn(-c3cccc(NC(C)=O)c3)n2)cc1,4,/,-1,/,69*,/
C=CCN1C(=O)/C(=C2/Sc3ccc(OC)cc3N2CC)SC1=S,6,0,-1,4,68*,3
CC1(O)CC(c2ccc(Cl)cc2)=NN1C(=O)c1ccc([N+](=O)[O-])cc1 (stereo not given),-3,9,4,-6,74*,11
COc1ccc(OC)c(/C=c2\sc3nc(-c4cccs4)nn3c2=O)c1,22,-2,1,50*,175*,6
Cn1c(O)c(N=Nc2ccc(F)cc2)c2ccccc21,6,-11,3,-5,0,5
CCCCc1ccc(NC=C2C(=O)OC3(CCCCC3)OC2=O)cc1,0,5,-2,-5,145*,2
N#Cc1ccsc1NC(=O)c1cccc([N+](=O)[O-])c1,6,-22,-1,-4,66*,6
Cc1sc(NC(=O)C2CCCCC2C(=O)O)c(C(N)=O)c1-c1ccc(C(C)(C)C)cc1 (stereo not given),-4,-10,3,-5,104*,2
CCc1ccc(Cn2nnc(C(=O)Nc3cccc(C)c3)c2N)cc1,-4,-1,2,0,20,2
O=c1c(/C=N/Nc2ccccc2)c(Sc2nnnn2-c2ccccc2)nc2ccccn12,/,-60,/,32*,99*,-8
Cc1ccc(-c2noc(CN3CCC(C(N)=O)CC3)n2)cc1,2,-10,2,-5,51*,1
CN(CCc1ccccc1)C(=O)c1ccc(NC(=O)Cc2cccc(NC(=O)C3CCN(C(=O)c4ccccc4)CC3)c2)cc1,/,-4,/,-3,0,2
SMILES,TPT1 inhibitor,Cardiac RTF inh,IDE cell inh,cardiac RTF act,CRFBP-R2 agonist,IDE act
COc1ccc(C(=O)NCCCNC(=O)c2cccnc2)cc1Br,-5,-5,-1,1,0,-1
CCCS(=O)(=O)c1nc(S(=O)(=O)c2ccc(C)cc2)c(N2CCCC2)s1,-1,-14,8,3,89*,2
C=C(C)COc1ccc(-c2[nH]ncc2Oc2ccccc2OC)c(O)c1,-4,-4,0,4,-5,2
O=C(NCCc1ccccc1)c1c[nH]c2ccccc2c1=O,/,/,/,/,73*,/
COc1ccc(/C=C/C(=O)NCCCc2ccccc2)cc1,1,-11,-3,3,-1,1
CC1CC(=O)c2c(cc3c(-c4c(O)cc(O)c5c(O)c6c(cc45)OC(C)CC6=O)c(O)cc(O)c3c2O)O1 (stereo not given),-9,-5,-15,3,4,25*
COc1cc(C(=S)N2CCOCC2)ccc1OC(=O)/C=C/c1ccco1,1,-14,3,1,0,5
O=C(/C=C/c1ccco1)N(Cc1ccccc1F)C1CCS(=O)(=O)C1 (stereo not given),-1,2,6,0,2,-2
Cc1cc(-c2ccn[nH]2)c(C)s1,-1,-11,2,9,-3,-3
O=C(Cc1ccccn1)c1ccc(F)cc1,-1,-16,5,-4,1,2
CN1CC[C@@H]2C(=O)N3CCc4ccc(-c5ccc6c(c5)OCO6)cc4[C@@H]3C[C@@H]21,/,-10,/,3,-1,-2
CC(C)CC(=O)Nc1ccc(C(=O)COC(=O)Cc2n[nH]c(=O)c3ccccc23)cc1,/,-3,-2,-1,51*,2
CCCCn1c(N)c(N(CCC(C)C)C(=O)C2CCCC2)c(=O)[nH]c1=O,/,-8,4,1,0,-2
CN1OC[C@@H]2CN(S(=O)(=O)c3cccc(C(F)(F)F)c3)[C@H](c3ccc(-c4cccnc4)cc3)C[C@@H]21,/,/,/,/,3,/
O=C(Cn1cc(C(=S)N2CCOCC2)c2ccccc21)N1CCOCC1,-4,-2,-1,2,2,0
COc1cccc(F)c1C(=O)NC(=O)Nc1ccc2nc(C)oc2c1,-27,-75,2,45*,28,-2
N#C/C(=C\c1ccc(O)c(O)c1)C(=O)NCCc1ccccc1,4,6,16,1,-2,-13
Cc1ccc(S(=O)(=O)N2CCC(=O)N(C(COCc3ccc(Cl)c(Cl)c3)Cc3ccccc3)CC2)cc1 (stereo not given),2,/,-1,/,71*,/
Cc1cccc(OCc2nnc(SCC(=O)NCc3ccc4c(c3)OCO4)o2)c1,/,/,/,/,-2,/
CCOC(=O)Cn1c(=O)c(-c2cc(Br)ccc2N)nc2ccccc21,4,-5,-3,44*,11,6
